uPA surface inh – qHTS for Inhibitors of Cell Surface uPA Generation; cell surface uPA generation assay, qHTS; Potency, µM (doses to about 38.3 µM), for inactives: at the highest dose activity change, negative = inhibition, hits mostly inhibitors; hit rate 0.31% among 330,000; active = well fitted inhibition curve with a large enough effect; inconclusive = small, poorly fitted or top-dose-only effect; inactive = no such curve, though single readings can be large or run the other way; tested in mouse RAW 264.7 cells; also: potency is read from the fitted curve at half-maximal effect; % is scaled to controls: 0 for no effect and ±100 for the full control effect; nearly all actives have a fitted effect of over 55% in size
ClpP mod – qHTS Assay for Activators of ClpP; ATP-dependent Clp protease proteolytic subunit (Bacillus subtilis (strain 168)), P80244; purified B. subtilis ClpP, FRET peptide cleavage, 20 min; Potency, µM (titrated, usually from 57.5 µM), inactives show at the top dose activity change, negative = active; AID 651965, 2013; hit rate 1.9% among 340,000; active = well fitted falling curve with a large enough effect; inconclusive = small, poorly fitted or top-dose-only effect; inactive = no such curve, though single readings can be large or run the other way; also: potency is read from the fitted curve at half-maximal effect; the source files actives as falling curves though it sought activators and does not explain the sign; nearly all actives have a fitted effect of over 65% in size
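Purified B. subtilis ClpP, 10 microg/mL final in Tris/HCl pH8 with KCl, BSA, glycerol and Tween-20, cleaved an Abz/nitrotyrosine-quenched decapeptide. Fluorescence (ex 320, em 430) was read at 0 and 20 min at room temperature. Delta was normalized to 5.8 microM ADEP and DMSO/no-enzyme controls.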
p53 reactivation – qHTS assay for re-activators of p53 using a Luc reporter; hit rate 0.063% among 320,000; H1299 p53-A138V BP100-luciferase reporter, luminescence, 24 h; Potency, µM (titrated, usually from 92.2 µM), for inactives: at the top dose activity change, positive = activation, usual class: activators; also: potency is read from the fitted curve at half-maximal effect; % of control where 0% means no effect; nearly all actives have a fitted effect of over 45% in size
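p53-null H1299 cells stably carrying temperature-sensitive p53-A138V and a BP100-luciferase reporter were pinned with compounds (4-point, 1:5 series) and held 24 hrs at 37 deg C. Luminescence was read 10 min after detection reagent.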
Giardia killer – Small Molecules that selectively kill Giardia lamblia: qHTS | Giardia lamblia trophozoite viability | activity change, % at 7.66 µM, hits read low | hit rate 0.15% among 340,000 | AID 540267, 2011; in the data active = activity change below about -80%; inconclusive = between about -30% and that limit;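 also: parasites exposed to compound for two days anaerobically before the ATP read; % is scaled to controls: 0 for no effect and ±100 for the full control effect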
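Killing of trophozoites was scored by loss of ATP luminescence after a 48 hrs anaerobic exposure to compounds at 37 deg C, using 100 cells per well.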
Mito fusion act – qHTS Assay for Small Molecule Inhibitors of Mitochondrial Division or Activators of Mitochondrial Fusion | S. cerevisiae fusion-defective mutant growth rescue, CellTiterGlo 48 h | Potency, µM (doses to about 46.1 µM), without a hit: at the top dose growth rescue (activation), hits mostly activators | hit rate 0.23% among 320,000; also: potency is read from the fitted curve at half-maximal effect; % of control where 0% means no effect; nearly all actives have a fitted effect of over 45% in size
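Read-out: ATP-based luminescence (CellTiterGlo, 10 min ambient) reporting growth of fusion-defective ts yeast after 48 hours at 37C on glycerol/ethanol YPEG medium in the presence of compound.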
B2AR arrestin – qHTS assay of beta-arrestin-biased ligands of beta2-adrenergic receptor; Beta-2 adrenergic receptor (Homo sapiens), P07550; hit rate 0.02% among 330,000; Potency, µM (doses to about 46.1 µM), inactives show at the highest dose activation, usual class: activators; beta-arrestin recruitment to beta2AR, cell-based reporter;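 also: potency is read from the fitted curve at half-maximal effect; 0% = DMSO controls and full agonism = EC100 isoproterenol or metaproterenol; nearly all actives have a fitted effect of over 65% in size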
Target sequence (P07550 whole entry, looked up): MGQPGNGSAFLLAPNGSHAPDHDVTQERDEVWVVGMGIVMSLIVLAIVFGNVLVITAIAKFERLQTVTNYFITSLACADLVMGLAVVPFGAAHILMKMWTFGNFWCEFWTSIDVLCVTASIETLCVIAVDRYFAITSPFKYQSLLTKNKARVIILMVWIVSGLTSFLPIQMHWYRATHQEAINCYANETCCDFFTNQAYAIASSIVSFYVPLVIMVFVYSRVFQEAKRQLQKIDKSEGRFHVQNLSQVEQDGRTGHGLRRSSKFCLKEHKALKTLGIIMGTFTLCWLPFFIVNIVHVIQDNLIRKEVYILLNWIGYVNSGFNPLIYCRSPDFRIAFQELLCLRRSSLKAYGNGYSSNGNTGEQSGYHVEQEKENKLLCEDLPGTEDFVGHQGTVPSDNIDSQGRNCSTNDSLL
An asterisk follows results filed as active; ? = inconclusive; . = no result shown. Most compounds without a hit are left out; they make up all but 2.1% or so of the library. Unless noted, calls follow the shape of the dose curve; as a rule, active = well fitted curve in the direction sought with a large enough effect; inconclusive = small, poorly fitted or top-dose-only effect, or another doubt; inactive = no such curve, though single readings can be large; an effect the other way counts as inactive or inconclusive.

SMILES	uPA surface inh	ClpP mod	p53 reactivation	Giardia killer	Mito fusion act	B2AR arrestin
CCc1ccc(Nc2ccc(C(N)=O)cc2[N+](=O)[O-])cc1	8.2%	0.4%	1.2%	-5.4	?	0.0%
Cc1ccc(NC(=O)N2CCN(C(=O)c3nsc4ccccc34)CC2)cc1C	.	0.4%	.	.	.	.
CN(Cc1ccccc1)C(=O)c1ccc([N+](=O)[O-])o1	?	-1.6%	-18.7%	-87.0*	-0.2%	-2.4%
Cc1ccc(S(=O)(=O)c2c(C)cc(C)nc2Oc2cccc(C(F)(F)F)c2)cc1	-1.3%	-1.9%	-2.9%	-7.6	-5.5%	-0.3%
Cc1cc(Br)ccc1NC(=O)c1ccccc1-c1ccccc1	?	0.7%	2.4%	18.2	14.1µM*	-0.4%
Cn1c(-c2ccccc2)c(C(=O)CCl)c2ccccc21	-16.6%	.	-13.1%	-11.7	2.2%	-0.2%
Cc1oc2c(c(=O)c1C)C(=O)CC(c1ccccc1)C2 (centres undefined)	-5.3%	-2.6%	10.5%	12.9	-0.7%	-0.6%
O=S(=O)(c1ccc2c(c1)C(=NO)c1cc(S(=O)(=O)N3CCCCC3)ccc1-2)N1CCCCC1	-17.5%	28.2µM*	-10.8%	-15.5	2.3%	-0.1%
Oc1ccc(-c2nc3cnccn3c2Nc2ccc3c(c2)OCCO3)cc1	?	-3.3%	-1.7%	2.5	-0.5%	0.1%
Cc1ccc(Cl)cc1NC(=O)Cn1c(=O)n(Cc2ccc(C(=O)NCc3ccc4c(c3)OCO4)cc2)c(=O)c2ccccc21	.	11.2µM*	.	.	.	.
CCCOc1ccc(-c2nc(C#N)c(N3CCN(CC)CC3)o2)cc1	-1.0%	28.2µM*	-8.1%	8.5	-7.5%	-0.7%
Cc1ccc(-c2cc(-c3ccccc3)no2)c(O)c1	-9.8%	-0.3%	?	?	0.8%	-0.3%
Cc1cc(C)c(Cn2c(=O)n(CCCC(=O)NCc3ccc4c(c3)OCO4)c(=O)c3sccc32)c(C)c1	.	-5.3%	.	.	.	.
CCOC(=O)c1c(-c2ccc(F)cc2)csc1NC(=O)CCN1CCOCC1	12.0%	0.8%	-24.4%	8.0	11.2µM*	-0.9%
Cc1cc(N2CCCCCC2)n2nc(C)c(-c3ccccc3)c2n1	1.7%	3.0%	2.9%	18.3	-19.9%	-0.4%
CC1=CC(=O)C(C(C)C)=C/C1=N/OS(=O)(=O)c1ccccc1	3.98µM*	-1.4%	-15.2%	-8.9	-2.2%	-0.3%
COc1ccc(CCNC(=O)Cn2cc(C(=O)c3ccc(Cl)cc3)c(=O)c3ccc(C)nc32)cc1OC	.	0.9%	.	.	.	.
O=C(NCc1ccco1)c1cnc2sccn2c1=O	5.3%	?	4.6%	-4.4	-3.5%	-0.2%
CCOc1ccc(/C=N/Nc2ccccn2)cc1	6.31µM*	-15.6%	?	-16.3	-1.3%	0.1%
Cc1nc2nc(COc3ccccc3)nn2c(C)c1Cl	2.5%	14.1µM*	4.4%	5.4	0.0%	0.2%
COc1ccc(N2CCN(C(=O)CCc3ccc(S(=O)(=O)NCC(C)C)cc3)CC2)cc1	-5.3%	25.1µM*	-1.1%	0.3	2.0%	-0.2%
CCCOC(=O)c1ccc(NC(=O)c2ccc(Br)o2)cc1	1.5%	-4.3%	11.2%	7.8	22.4µM*	-0.2%
COc1ccc(C(Nc2ccccn2)c2c(NC(=O)c3ccco3)sc(C)c2C)cc1 (centres undefined)	7.9%	-16.0%	15.6%	32.5	12.6µM*	4.4%
O=[N+]([O-])c1nn(-c2ccc(Cl)cc2)n(O)c1=NCc1ccccc1	-15.0%	-1.2%	?	?	8.0%	-0.7%
Cc1nn(-c2ccccc2)c2nc(-c3ccco3)cc(C(=O)O)c12	1.2%	-22.6%	?	2.6	4.0%	-0.6%
COc1ccccc1OC(C)C(=O)Nc1ccc(-c2nc3ccccc3s2)cc1 (centres undefined)	.	4.1%	.	.	.	.

High-throughput results deposited in PubChem by National Center for Advancing Translational Sciences (NCATS).
